# Test results from PubChem BioAssay (NCATS).
# Several values for one entry are separate records, joined by “and”; a condition that tells them apart may be missing. Equal values may be shown once. Results filed as inconclusive are left out. Unmarked numbers belong to inactive results. Activity calls are given as the source filed them. Unless noted, calls come from the whole dose curve.
# Target: Cytochrome P450 1A2 (Homo sapiens) (UniProt P05177)
# Test: p450-cyp1a2 (AID 410);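 for activity change, negative = inhibition: -100% = full effect of reference inhibitor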
# Conditions: recombinant CYP1A2, luciferin-ME demethylation, luminescence; series mostly up to 25.6 µM; activity change, negative = inhibition: at the top concentration
# Method in brief: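 Human CYP1A2 (20nM) demethylated Luciferin-ME at its Km (100uM) in 100mM KPO4. After 10 min compound preincubation, NADPH regeneration ran the reaction 60 min at room temperature. Luciferin was read by luminescence, normalized to 57 uM furafylline.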
# Potency is the fitted concentration of half-maximal effect.
# Chain of Cytochrome P450 1A2 (Homo sapiens) (P05177 whole entry, looked up): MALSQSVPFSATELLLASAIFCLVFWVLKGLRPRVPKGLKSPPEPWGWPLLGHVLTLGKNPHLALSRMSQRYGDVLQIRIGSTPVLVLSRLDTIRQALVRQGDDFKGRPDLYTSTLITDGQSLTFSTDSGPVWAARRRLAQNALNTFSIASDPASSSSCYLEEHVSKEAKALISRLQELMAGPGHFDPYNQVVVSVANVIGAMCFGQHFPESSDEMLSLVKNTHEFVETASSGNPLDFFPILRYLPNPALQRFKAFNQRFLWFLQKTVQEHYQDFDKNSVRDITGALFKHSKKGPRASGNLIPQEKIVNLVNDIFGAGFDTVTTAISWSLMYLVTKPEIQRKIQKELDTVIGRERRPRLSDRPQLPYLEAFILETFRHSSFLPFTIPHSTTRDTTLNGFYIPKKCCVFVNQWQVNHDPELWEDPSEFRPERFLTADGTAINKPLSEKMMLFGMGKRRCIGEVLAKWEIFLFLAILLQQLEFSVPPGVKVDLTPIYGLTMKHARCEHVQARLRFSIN
Compound,"activity change, negative = inhibition",Potency
CCC(=O)O[C@H]1CC[C@H]2[C@@H]3CCC4=CC(=O)CC[C@]4(C)[C@H]3CC[C@]12C,-18%,–
O=C(O)c1nn(Cc2ccc(Cl)cc2Cl)c2ccccc12,-11.2% [at 57 µM],–
Oc1ccc2[nH]cc(CCCCN3CC=C(c4ccccc4)CC3)c2c1,–,31.6 µM (active)
OC(c1ccccc1)(c1ccccc1)C1CCNCC1,-7.4%,–
c1ccc2nc(N3CCNCC3)ccc2c1,–,1.58 µM (active) and 1.26 µM (active) and 251 nM (active)
C[C@H](N)[C@H](O)c1ccc(O)c(O)c1,–,inactive
CC(C)[N+](C)(CCC(C(N)=O)(c1ccccc1)c1ccccc1)C(C)C,-8.6%,–
NC(=O)CN1CCCC1=O,–,inactive
CN1[C@@H]2CC[C@H]1CC(OC(=O)c1cc(Cl)cc(Cl)c1)C2 (stereo not given in full),-8.7% [at 57 µM],–
COC(=O)C1=CCCN(C)C1,–,inactive
CCCCCCCCC(=O)NCc1ccc(O)c(OC)c1,–,12.6 µM (active)
O=C(CCCN1CCC(n2c(=O)[nH]c3ccccc32)CC1)c1ccc(F)cc1,-11%,–

# System: not listed separately
# Test: Cell Viability - BJ (AID 421);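 note: cells exposed to compound for 40 hours at 37 °C before readout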
# Conditions: BJ fibroblast viability, qHTS
# Method in brief: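 Quantitative HTS: ATP depletion in BJ cells after 40 hr compound exposure in complete culture medium, detected with CellTiter-Glo; AC50 from standard Hill fits.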
row,Compound,Potency
1,O=C(CCl)c1ccc(Cl)cc1Cl,47.1 µM (active)
2,C[C@@H]1C[C@@H]([C@H](O)CC2CC(=O)NC(=O)C2)C(=O)[C@@H](C)C1,> 92 µM
3,Oc1c(Br)cc(Br)cc1Br,> 92 µM
4,COP(=O)(OC)OC=C(Cl)Cl,> 92 µM
5,CCCCCCCCCCCC[N+](C)(C)CCOc1ccccc1,13.7 µM (active)
6,CNC(=O)Oc1cccc2ccccc12,> 92 µM

# System: not listed separately
# Test: Cell Viability - Jurkat (AID 426;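 active = dose-dependent loss of cell ATP signal giving a full or clear fitted curve, ranked by lower potency value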)
# Conditions: qHTS
# Method in brief: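 Jurkat (clone E6-1, human T-cell leukemia) cells, 5000/well in complete medium, were exposed to compound for 40 hr at 37 °C. Viability was read as intracellular ATP by CellTiter-Glo luminescence; AC50 came from Hill fits of concentration-response data.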
row,Compound,Potency
1,O=C(CCl)c1ccc(Cl)cc1Cl,0.345 µM (active)
2,C[C@@H]1C[C@@H]([C@H](O)CC2CC(=O)NC(=O)C2)C(=O)[C@@H](C)C1,301 nM (active) and 142 nM (active)
3,CN(C)C(=S)SSC(=S)N(C)C,12.5 µM (active)
4,COP(=O)(OC)OC=C(Cl)Cl,> 92 µM
5,CCCCCCCCCCCC[N+](C)(C)CCOc1ccccc1,25.2 µM (active)
6,CC[n+]1c(-c2ccccc2)c2cc(N)ccc2c2ccc(N)cc21,26.8 µM (active)

# System: not listed separately
# Test: Cell Viability - Hek293 (AID 427;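 active = compounds whose dose-response curve shows a full or clear partial loss of cell viability, called from curve shape rather than a numeric limit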;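 note: cells exposed to compound for 40 hours at 37 °C before reading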)
# Conditions: qHTS
# Text: NIH Chemical Genomics Center [NCGC]
# NIH Molecular Libraries Screening Centers Network [MLSCN]
# National Institutes of Environmental Health Sciences [NIEHS]
# National Toxicology Program [NTP]
# We have developed a 1536-well cell-based assay for quantitative high throughput screening (qHTS) against a number of cell lines to determine in vitro cytotoxicity of small molecules. This particular assay uses the Hek 293 cell line which is derived from human embryonic kidney cells (transformed with adenovirus).
# NCGC Assay Protocol Summary:
# The CellTiter-Glo luminescent cell viability assay (Promega) is a homogeneous method to measure the number of viable cells in culture. The end point readout of this assay is based on quantitation of intracellular ATP, an indicator of metabolic activity, using the luciferase reaction. Luciferase catalyzes the oxidation of beetle Luciferin to oxyluciferin and light in the presence of ATP. The luminescent signal is proportional to amount of ATP present.
# Using the CellTiter-Glo luminescent cell viability assay, the amount of cellular ATP was measured in the Hek293 cell line with complete culture medium following compound treatment for 40 hours. The assay was performed in opaque white Kalypsys 1536-well plates. In the screen, tamoxifen and doxorubicin were used as positive controls. Library compounds were measured for their ability to cause acute toxicity in the cell line, as reflected by a decrease in intracellular ATP levels, in a concentration-dependent manner. Data were normalized to the controls for basal activity (DMSO only) and 100% inhibition (100 uM tamoxifen). AC50 values were determined from concentration-response data modeled with the standard Hill equation.
# qHTS protocol fo CellTiter Glo Hek 293 cellular assay
# [Step] [Parameter] [Value] [Description]
# 2. Time; 5 hr; 37 °C incubation
# 4. Controls; 23 nL; Tamoxifen 0.34 uM to 100 uM & Doxorubicin 0.02 nM to 100 uM
# 5. Time; 40 hr; 37 °C incubation
# 6. Reagent; 5 uL; CellTiter Glo reagent
# 7. Time; 20 min; Room Temperature
# 8. Detection; Luminescence; Viewlux plate reader
# Keywords: cell viability, cytotoxicity, Hek293 cell line, luminescence, NTPHTS, NTPHTS_NCGC, NIEHS, EPA, DSSTox, MLSMR, MLSCN, NIH Roadmap, qHTS, NCGC
row,Compound,Potency
1,C[C@@H]1C[C@@H]([C@H](O)CC2CC(=O)NC(=O)C2)C(=O)[C@@H](C)C1,129 nM (active) and 167 nM (active)
2,CN(C)C(=S)SSC(=S)N(C)C,14.5 µM (active)
3,Oc1c(Br)cc(Br)cc1Br,> 92 µM
4,COP(=O)(OC)OC=C(Cl)Cl,> 92 µM
5,CCCCCCCCCCCC[N+](C)(C)CCOc1ccccc1,29.6 µM (active)
6,CNC(=O)Oc1cccc2ccccc12,> 92 µM
